Where “and” joins values, the source holds several entries; their conditions need not be identical. Identical values can stand only once. Records with an inconclusive call do not appear. Unmarked numbers belong to inactive results. Calls of active or inactive are those of the source. The call rests on the fitted dose curve; in most records, active means well fitted inhibition curve with a large enough effect; inconclusive means small, poorly fitted or top-dose-only effect; inactive means flat fitted curve, though single readings scatter.
The compounds below were run on MKL-1 (assay: qHTS assay to identify novel small-molecules to repurpose for Merkel cell carcinoma treatment (AID 1296009; further: nearly all actives have a fitted effect of over 60% in size)). Conditions: MCC and control cell lines, CellTiter-Glo viability, 72 h; series mostly up to 46 µM; activity change, negative = cytotoxicity: at the top concentration.
Procedure, shortened: (§1)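 qHTS format: cells treated with library compounds in DMSO across 8 (NPC) or 11 (MIPE) concentrations. Readout after 72 hr at 37 degree celsius was CellTiter-Glo luminescence.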
On the % scale 0 is the no-effect control and ±100 the full control effect; potency means the concentration at half of the fitted maximal effect.

| Structure (SMILES) | Potency | activity change, negative = cytotoxicity |
| --- | --- | --- |
| O=C(O)c1cc(-c2ccccc2)nc2ccccc12 | inactive |  |
| OC[C@@H](O)[C@H](O)[C@H](O)[C@@H](O)CO | inactive |  |
| O=C(NC1CCOCC1)c1ccc(-c2cc(-c3cn[nH]c3-c3ccccn3)ccn2)cc1 |  | -0.877% |
| CCN1CCC[C@H]1CNC(=O)c1cc(S(N)(=O)=O)ccc1OC |  | 10.5% |
| COc1ccc(C2CC(c3ccccc3)=NN2c2ccc(S(N)(=O)=O)cc2)cc1 (stereo unspecified) |  | 13.9% |
| Clc1ccc(Cn2c(CN3CCCC3)nc3ccccc32)cc1 |  | -18% |
| O=C(O)Cc1cccc2ccccc12 | inactive |  |
| C[C@@H](O)[C@H]1C(=O)N2C(C(=O)O)=C(S[C@@H]3CN[C@H](C(=O)N(C)C)C3)[C@H](C)[C@H]12 | inactive |  |
| CC(=O)Oc1cc2c(s1)CCN(C(C(=O)C1CC1)c1ccccc1F)C2 (stereo unspecified) | 11.8 µM (active) |  |
| CC(=O)CCCCn1c(=O)c2c(ncn2C)n(C)c1=O |  | 6.08% |
| O=C(CCN1CCN(C(=O)OCc2cc(Cl)cc(Cl)c2)CC1)c1ccc2[nH]c(=O)oc2c1 |  | -6.72% |
| COc1ncc(-c2ccc3nccc(-c4ccnnc4)c3c2)cc1NS(=O)(=O)c1ccc(F)cc1F | 1.48 µM (active) |  |
| O=C(O)CCc1nc(-c2ccccc2)c(-c2ccccc2)o1 |  | -13.5% |
| CNC(=O)c1ccc2cc(C3(O)CCn4cncc43)ccc2c1 (stereo unspecified) |  | -4.4% |
| COc1ccccc1N1CCN(CCCNc2cc(=O)n(C)c(=O)n2C)CC1 |  | 0.503% |
| CS(=O)c1ccc(-c2nc(-c3ccc(F)cc3)c(-c3ccncc3)[nH]2)cc1 (stereo unspecified) |  | 4.41% [at 92.7 µM] |
| CC(C)C(=O)Oc1ccc(CO)cc1[C@H](CCN(C(C)C)C(C)C)c1ccccc1 |  | -18.6% |

| Structure (SMILES) | Potency | activity change, negative = cytotoxicity |
| --- | --- | --- |
| Cc1cnc(C(=O)O)c[n+]1[O-] |  | -5.75% |
| CC[C@]1(O)C[C@@H]2CN(CCc3c([nH]c4ccccc34)[C@@](C(=O)OC)(c3cc4c(cc3OC)N(C)[C@H]3[C@@](O)(C(=O)OC)[C@H](OC(C)=O)[C@]5(CC)C=CCN6CC[C@]43[C@@H]65)C2)C1 | 75 nM (active) and 168 nM (active) |  |
| COc1ccc2cc(-c3nc(-c4ccc(S(C)=O)cc4)[nH]c3-c3ccncc3)ccc2c1 (stereo unspecified) |  | -4.53% |
| CCN(CC)CCNC(=O)c1ccc(N)cc1 |  | 4.9% |
| CC(C)(C)c1cc(C(=O)O)c(NC(=O)Nc2ccc3[nH]ncc3c2)s1 |  | -22.1% |
| COc1ccc2c(Oc3ccc(NC(=O)c4c(C)n(CC(C)(C)O)n(-c5ccccc5)c4=O)nc3)ccnc2c1 |  | -7.91% |
| NC(=O)c1ccc2nc(-c3ccc(Oc4ccc(Cl)cc4)cc3)[nH]c2c1 |  | -24.6% |
| O=C(O)c1ccccc1C(=O)Nc1ccc(-c2ccccc2)cc1 |  | -0.936% |
| CN(C)CCC(c1ccccc1)c1ccccn1 (stereo unspecified) |  | 2.31% |
| COC(=O)[C@@H]1[C@H]2C[C@H]3c4[nH]c5ccccc5c4CCN3C[C@@H]2CC[C@@H]1O |  | 6.57% |
| Cc1ccccc1C(C(=O)NC1CCCCC1)N(C(=O)Cn1ccnc1C)c1cccc(F)c1 (stereo unspecified) |  | -4.82% |
| Cc1c(NC(=O)c2ccc(C(C)(C)C)cc2)cccc1-c1cn(C)c(=O)c(Nc2ccc(C(=O)N3CCOCC3)cc2)n1 |  | -2.02% |
| CCOC(=O)C1=C(N)Oc2ccc(Br)cc2C1C(C#N)C(=O)OCC (stereo unspecified) |  | -1.45% |
| Cc1ccc(Nc2cc(-c3cccc(N4C(=O)c5ccccc5C4=O)c3)ncn2)cc1NS(C)(=O)=O |  | 5.57% |
| CCCNC(=O)NS(=O)(=O)c1ccc(Cl)cc1 |  | 2.19% |
| COc1cc2ncnc(-n3nc(-c4ccccn4)nc3N)c2cc1OC |  | 7.87% |

The compounds below were run on MKL-2 in the same assay as above. Conditions: MCC and control cell lines, CellTiter-Glo viability, 72 h; series mostly up to 46 µM; activity change, negative = cytotoxicity: at the top concentration.
Procedure, shortened: as §1

| Structure (SMILES) | Potency | activity change, negative = cytotoxicity |
| --- | --- | --- |
| O=C(O)c1cc(-c2ccccc2)nc2ccccc12 | inactive |  |
| OC[C@@H](O)[C@H](O)[C@H](O)[C@@H](O)CO | inactive |  |
| O=C(NC1CCOCC1)c1ccc(-c2cc(-c3cn[nH]c3-c3ccccn3)ccn2)cc1 |  | 51.5% |
| CCN1CCC[C@H]1CNC(=O)c1cc(S(N)(=O)=O)ccc1OC |  | 11.3% |
| COc1ccc(C2CC(c3ccccc3)=NN2c2ccc(S(N)(=O)=O)cc2)cc1 (stereo unspecified) |  | -5.84% |
| O=C(O)Cc1cccc2ccccc12 | inactive |  |
| C[C@@H](O)[C@H]1C(=O)N2C(C(=O)O)=C(S[C@@H]3CN[C@H](C(=O)N(C)C)C3)[C@H](C)[C@H]12 | inactive |  |
| CC(=O)Oc1cc2c(s1)CCN(C(C(=O)C1CC1)c1ccccc1F)C2 (stereo unspecified) | 10.5 µM (active) |  |
| CC(=O)CCCCn1c(=O)c2c(ncn2C)n(C)c1=O |  | 1.08% |
| O=C(CCN1CCN(C(=O)OCc2cc(Cl)cc(Cl)c2)CC1)c1ccc2[nH]c(=O)oc2c1 |  | 1.14% |
| COc1ncc(-c2ccc3nccc(-c4ccnnc4)c3c2)cc1NS(=O)(=O)c1ccc(F)cc1F | 0.105 µM (active) |  |
| CNC(=O)c1ccc2cc(C3(O)CCn4cncc43)ccc2c1 (stereo unspecified) |  | -0.0784% |
| COc1ccccc1N1CCN(CCCNc2cc(=O)n(C)c(=O)n2C)CC1 |  | -20.6% |
| CS(=O)c1ccc(-c2nc(-c3ccc(F)cc3)c(-c3ccncc3)[nH]2)cc1 (stereo unspecified) |  | -26.5% [at 92.7 µM] |
| CC(C)C(=O)Oc1ccc(CO)cc1[C@H](CCN(C(C)C)C(C)C)c1ccccc1 |  | -5.6% |
| CC[C@]1(O)C[C@@H]2CN(CCc3c([nH]c4ccccc34)[C@@](C(=O)OC)(c3cc4c(cc3OC)N(C)[C@H]3[C@@](O)(C(=O)OC)[C@H](OC(C)=O)[C@]5(CC)C=CCN6CC[C@]43[C@@H]65)C2)C1 | 75 nM (active) and 150 nM (active) |  |
| CCN(CC)CCNC(=O)c1ccc(N)cc1 |  | 0.522% |
| CC(C)(C)c1cc(C(=O)O)c(NC(=O)Nc2ccc3[nH]ncc3c2)s1 |  | -13.7% |
| COc1ccc2c(Oc3ccc(NC(=O)c4c(C)n(CC(C)(C)O)n(-c5ccccc5)c4=O)nc3)ccnc2c1 |  | -13.7% |
| O=C(O)c1ccccc1C(=O)Nc1ccc(-c2ccccc2)cc1 |  | 3.17% |
| CN(C)CCC(c1ccccc1)c1ccccn1 (stereo unspecified) |  | 16.6% |
| COC(=O)[C@@H]1[C@H]2C[C@H]3c4[nH]c5ccccc5c4CCN3C[C@@H]2CC[C@@H]1O |  | 3.17% |
| Cc1ccccc1C(C(=O)NC1CCCCC1)N(C(=O)Cn1ccnc1C)c1cccc(F)c1 (stereo unspecified) |  | 10.7% |
| Cc1c(NC(=O)c2ccc(C(C)(C)C)cc2)cccc1-c1cn(C)c(=O)c(Nc2ccc(C(=O)N3CCOCC3)cc2)n1 |  | -24.6% |
| CCOC(=O)C1=C(N)Oc2ccc(Br)cc2C1C(C#N)C(=O)OCC (stereo unspecified) |  | -25.7% |
| Cc1ccc(Nc2cc(-c3cccc(N4C(=O)c5ccccc5C4=O)c3)ncn2)cc1NS(C)(=O)=O |  | 4.95% |
| CCCNC(=O)NS(=O)(=O)c1ccc(Cl)cc1 |  | 6.59% |
| COc1cc2ncnc(-n3nc(-c4ccccn4)nc3N)c2cc1OC |  | -3.57% |

— PubChem BioAssay (NCATS)
